Data on one sequence can be found in paper PMC7862700, “An all-to-all approach to the identification of sequence-specific readers for epigenetic DNA modifications on cytosine”.

What all share (experiment): DAPPL (digital affinity profiling via proximity ligation, sequencing); 10 mM Tris-HCl pH 7.5, 50 mM NaCl, 1 mM DTT, 4% glycerol, room temperature, 30 min; GST-TFs on glutathione beads, 16-mer random dsDNA library, 0.1% formaldehyde crosslink after washing; high values mean tight binding
For one experiment, the target named is T1, FEV (Homo sapiens, UniProt Q99581 1-238).
T1 sequence: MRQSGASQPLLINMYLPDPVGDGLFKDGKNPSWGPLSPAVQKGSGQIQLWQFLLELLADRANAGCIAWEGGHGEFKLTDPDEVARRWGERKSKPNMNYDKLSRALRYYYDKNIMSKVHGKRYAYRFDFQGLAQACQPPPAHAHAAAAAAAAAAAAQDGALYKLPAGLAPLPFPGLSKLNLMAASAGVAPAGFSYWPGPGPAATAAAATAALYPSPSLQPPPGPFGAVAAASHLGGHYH
To be noted: protein: recombinant; tags: N-terminal GST; dsDNA, one strand shown. The method, boiled down:
(§1)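 Human transcription factors carrying a GST fusion were produced in yeast, bound to glutathione beads, tagged with DNA barcodes and pooled together with a tag-only sample. Each pool was held with 200 nmole of a random double-stranded 16-mer DNA library in Tris/NaCl/DTT/glycerol buffer for 30 min at room temperature, then washed, crosslinked in 0.1% formaldehyde, proximity-ligated with BsaI/T4 ligase (1 h, 37 °C), PCR-amplified and sequenced on an Illumina NextSeq500. Binding signal is the read frequency of each hexamer for a given factor divided by its frequency in the tag-only sample.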

The next experiment deals with ETV5 (Homo sapiens, UniProt P41161 1-510). The following applies: protein: recombinant; tags: N-terminal GST; dsDNA, one strand shown. The method, boiled down: as §1
Another experiment concerns the target HSF1 (Homo sapiens, UniProt Q00613 1-529). The following applies: protein: recombinant; tags: N-terminal GST; chain copies: 3; dsDNA, one strand shown. The method, boiled down: as §1
The next experiment addresses T2, SPIC (Homo sapiens, UniProt Q8N5J4 1-248).
T2 sequence: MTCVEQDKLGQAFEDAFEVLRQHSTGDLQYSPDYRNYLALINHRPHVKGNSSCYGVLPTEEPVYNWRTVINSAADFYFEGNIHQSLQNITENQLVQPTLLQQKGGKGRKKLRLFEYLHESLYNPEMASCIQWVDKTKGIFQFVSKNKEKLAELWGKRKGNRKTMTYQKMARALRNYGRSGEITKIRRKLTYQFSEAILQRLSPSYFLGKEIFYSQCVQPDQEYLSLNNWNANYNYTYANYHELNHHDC
The following applies: protein: recombinant; tags: N-terminal GST; dsDNA, one strand shown. The method, boiled down: as §1

The next experiment addresses ELF4 (Homo sapiens, UniProt Q99607 1-663). The following applies: protein: recombinant; tags: N-terminal GST; dsDNA, one strand shown. The method, boiled down:
as §1

For the next experiment, the target named is T3, ELK4 (Homo sapiens, UniProt P28324-2 1-405).
T3 sequence: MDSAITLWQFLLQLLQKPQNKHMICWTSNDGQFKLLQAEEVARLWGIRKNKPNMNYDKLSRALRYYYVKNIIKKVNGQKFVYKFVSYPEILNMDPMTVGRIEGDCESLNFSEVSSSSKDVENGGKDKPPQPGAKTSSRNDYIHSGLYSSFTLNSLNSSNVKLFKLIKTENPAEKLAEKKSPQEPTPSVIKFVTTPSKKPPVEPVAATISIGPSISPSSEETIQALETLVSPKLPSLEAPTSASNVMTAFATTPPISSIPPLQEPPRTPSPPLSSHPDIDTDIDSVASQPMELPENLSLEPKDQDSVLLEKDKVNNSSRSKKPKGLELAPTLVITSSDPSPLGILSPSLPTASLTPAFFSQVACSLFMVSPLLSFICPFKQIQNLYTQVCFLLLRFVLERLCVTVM
The following applies: protein: recombinant; tags: N-terminal GST; dsDNA, one strand shown. The method, boiled down:
as §1

A further experiment deals with T4, ETV2 (Homo sapiens, UniProt O00321 1-342).
T4 sequence: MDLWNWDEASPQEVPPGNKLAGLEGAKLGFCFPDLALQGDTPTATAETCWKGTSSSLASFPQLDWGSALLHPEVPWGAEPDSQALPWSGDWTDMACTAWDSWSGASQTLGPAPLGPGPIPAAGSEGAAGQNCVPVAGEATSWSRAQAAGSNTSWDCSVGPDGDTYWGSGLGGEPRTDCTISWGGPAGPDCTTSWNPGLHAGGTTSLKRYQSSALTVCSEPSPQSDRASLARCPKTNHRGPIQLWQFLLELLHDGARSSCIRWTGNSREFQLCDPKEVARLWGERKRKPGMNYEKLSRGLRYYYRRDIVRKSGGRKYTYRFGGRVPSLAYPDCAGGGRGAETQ
To be noted: protein: recombinant; tags: N-terminal GST; dsDNA, one strand shown. The method, boiled down: as §1

The target in a further experiment is T5, ELF3 (Homo sapiens, UniProt P78545 1-371).
T5 sequence: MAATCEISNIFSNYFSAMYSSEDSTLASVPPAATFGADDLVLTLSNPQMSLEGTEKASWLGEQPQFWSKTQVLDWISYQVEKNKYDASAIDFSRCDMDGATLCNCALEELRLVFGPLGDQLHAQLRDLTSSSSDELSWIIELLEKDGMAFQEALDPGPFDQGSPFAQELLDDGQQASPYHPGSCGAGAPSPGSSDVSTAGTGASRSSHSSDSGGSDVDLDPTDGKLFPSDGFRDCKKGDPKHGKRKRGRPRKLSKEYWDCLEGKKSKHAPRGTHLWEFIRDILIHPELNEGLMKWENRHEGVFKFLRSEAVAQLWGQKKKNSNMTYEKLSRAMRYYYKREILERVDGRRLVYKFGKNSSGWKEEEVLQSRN
The following applies: protein: recombinant; tags: N-terminal GST; dsDNA, one strand shown. The method, boiled down: as §1

In the next experiment the target is CRX (Homo sapiens, UniProt O43186 1-299). The following applies: protein: recombinant; tags: N-terminal GST; dsDNA, one strand shown. The method, boiled down:
as §1

The next experiment has as its target ETV1 (Homo sapiens, UniProt P50549 1-477). To be noted: protein: recombinant; tags: N-terminal GST; dsDNA, one strand shown. The method, boiled down: as §1
A further experiment addresses T6, ERF (Homo sapiens, UniProt P50548 1-548).
T6 sequence: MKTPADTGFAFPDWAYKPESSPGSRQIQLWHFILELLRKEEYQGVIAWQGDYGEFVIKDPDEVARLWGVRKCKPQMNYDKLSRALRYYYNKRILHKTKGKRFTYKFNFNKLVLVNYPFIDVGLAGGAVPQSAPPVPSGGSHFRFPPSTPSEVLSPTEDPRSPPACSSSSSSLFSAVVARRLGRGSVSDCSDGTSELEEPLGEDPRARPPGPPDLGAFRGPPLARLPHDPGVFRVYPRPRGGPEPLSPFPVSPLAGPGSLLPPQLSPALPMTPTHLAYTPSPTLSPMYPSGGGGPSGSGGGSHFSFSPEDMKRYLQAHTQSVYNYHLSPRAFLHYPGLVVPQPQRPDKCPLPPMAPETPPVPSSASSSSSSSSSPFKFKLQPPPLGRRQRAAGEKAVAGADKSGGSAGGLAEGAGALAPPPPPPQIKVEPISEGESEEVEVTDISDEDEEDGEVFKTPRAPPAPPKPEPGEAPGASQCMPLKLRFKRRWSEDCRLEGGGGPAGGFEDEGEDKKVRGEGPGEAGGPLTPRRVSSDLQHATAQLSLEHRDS
To be noted: protein: recombinant; tags: N-terminal GST; dsDNA, one strand shown. The method, boiled down: as §1

For a further experiment, the target named is T7, ETV3L (Homo sapiens, UniProt Q6ZN32 1-361).
T7 sequence: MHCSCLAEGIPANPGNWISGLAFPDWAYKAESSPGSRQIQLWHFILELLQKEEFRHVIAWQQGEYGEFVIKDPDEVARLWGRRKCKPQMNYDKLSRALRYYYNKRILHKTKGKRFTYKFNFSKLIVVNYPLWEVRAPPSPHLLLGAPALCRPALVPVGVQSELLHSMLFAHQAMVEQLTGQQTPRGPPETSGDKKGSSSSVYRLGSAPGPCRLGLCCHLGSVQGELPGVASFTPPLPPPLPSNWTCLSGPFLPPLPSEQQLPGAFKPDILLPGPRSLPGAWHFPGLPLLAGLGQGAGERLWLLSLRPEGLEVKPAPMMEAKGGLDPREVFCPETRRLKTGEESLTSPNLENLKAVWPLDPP
To be noted: protein: recombinant; tags: N-terminal GST; dsDNA, one strand shown. The method, boiled down: as §1

Another experiment has as its target T8, ETS2 (Homo sapiens, UniProt P15036 1-469).
T8 sequence: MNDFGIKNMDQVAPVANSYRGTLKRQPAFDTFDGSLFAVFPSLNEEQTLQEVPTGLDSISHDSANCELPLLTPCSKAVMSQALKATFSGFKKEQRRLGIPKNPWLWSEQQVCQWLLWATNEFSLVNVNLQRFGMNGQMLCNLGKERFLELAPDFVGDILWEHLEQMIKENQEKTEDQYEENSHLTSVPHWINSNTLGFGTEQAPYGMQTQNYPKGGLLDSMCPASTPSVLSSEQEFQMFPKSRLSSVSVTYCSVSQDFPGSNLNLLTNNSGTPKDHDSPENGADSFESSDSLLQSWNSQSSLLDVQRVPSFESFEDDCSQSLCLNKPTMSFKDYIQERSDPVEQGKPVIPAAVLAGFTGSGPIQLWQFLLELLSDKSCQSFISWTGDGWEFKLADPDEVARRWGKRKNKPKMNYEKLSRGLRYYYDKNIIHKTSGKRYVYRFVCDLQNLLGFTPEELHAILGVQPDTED
The following applies: protein: recombinant; tags: N-terminal GST; dsDNA, one strand shown. The method, boiled down:
as §1

For a further experiment, the target named is T9, SPDEF (Homo sapiens, UniProt O95238 1-335).
T9 sequence: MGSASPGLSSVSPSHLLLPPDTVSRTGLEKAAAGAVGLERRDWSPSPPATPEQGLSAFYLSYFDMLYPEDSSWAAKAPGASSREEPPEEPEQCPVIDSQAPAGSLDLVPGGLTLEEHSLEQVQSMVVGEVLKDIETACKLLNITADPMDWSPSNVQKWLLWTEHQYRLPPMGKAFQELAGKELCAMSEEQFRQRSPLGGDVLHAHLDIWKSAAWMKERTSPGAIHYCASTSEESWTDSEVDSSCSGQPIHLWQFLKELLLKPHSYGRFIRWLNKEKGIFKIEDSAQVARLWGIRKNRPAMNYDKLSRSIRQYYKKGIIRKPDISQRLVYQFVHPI
To be noted: protein: recombinant; tags: N-terminal GST; dsDNA, one strand shown. The method, boiled down: as §1

The next experiment deals with T10, ETV7 (Homo sapiens, UniProt Q9Y603 1-341).
T10 sequence: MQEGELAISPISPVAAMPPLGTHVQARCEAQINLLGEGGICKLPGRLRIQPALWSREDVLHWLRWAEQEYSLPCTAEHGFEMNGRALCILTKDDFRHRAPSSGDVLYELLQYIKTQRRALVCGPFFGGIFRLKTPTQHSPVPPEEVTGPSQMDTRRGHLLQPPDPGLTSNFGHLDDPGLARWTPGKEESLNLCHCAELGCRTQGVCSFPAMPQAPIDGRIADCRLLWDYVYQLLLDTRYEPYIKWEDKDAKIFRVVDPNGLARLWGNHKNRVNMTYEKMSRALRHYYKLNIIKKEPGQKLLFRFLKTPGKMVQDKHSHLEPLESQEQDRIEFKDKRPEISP
To be noted: protein: recombinant; tags: N-terminal GST; dsDNA, one strand shown. The method, boiled down: as §1

A further experiment deals with T11, ELF5 (Homo sapiens, UniProt Q9UKW6-2 1-255).
T11 sequence: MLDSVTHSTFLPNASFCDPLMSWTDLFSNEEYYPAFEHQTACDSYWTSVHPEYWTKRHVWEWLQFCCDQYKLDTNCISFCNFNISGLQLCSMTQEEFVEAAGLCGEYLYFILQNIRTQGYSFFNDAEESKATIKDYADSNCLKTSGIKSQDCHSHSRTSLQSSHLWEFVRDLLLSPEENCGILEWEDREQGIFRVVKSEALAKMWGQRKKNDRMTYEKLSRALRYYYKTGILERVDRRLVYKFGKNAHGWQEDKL
To be noted: protein: recombinant; tags: N-terminal GST; dsDNA, one strand shown. The method, boiled down:
as §1

The target in a further experiment is T12, ETV3 (Homo sapiens, UniProt P41162-2 1-143).
T12 sequence: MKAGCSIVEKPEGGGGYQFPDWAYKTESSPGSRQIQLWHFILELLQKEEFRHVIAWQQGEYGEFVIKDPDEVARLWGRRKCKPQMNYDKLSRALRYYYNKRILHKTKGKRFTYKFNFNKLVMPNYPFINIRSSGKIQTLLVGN
The following applies: protein: recombinant; tags: N-terminal GST; dsDNA, one strand shown. The method, boiled down:
as §1

For another experiment, the target named is ETV6 (Homo sapiens, UniProt P41212 1-452). The following applies: protein: recombinant; tags: N-terminal GST; dsDNA, one strand shown. The method, boiled down: as §1
Chain of ETV6 (P41212 whole entry): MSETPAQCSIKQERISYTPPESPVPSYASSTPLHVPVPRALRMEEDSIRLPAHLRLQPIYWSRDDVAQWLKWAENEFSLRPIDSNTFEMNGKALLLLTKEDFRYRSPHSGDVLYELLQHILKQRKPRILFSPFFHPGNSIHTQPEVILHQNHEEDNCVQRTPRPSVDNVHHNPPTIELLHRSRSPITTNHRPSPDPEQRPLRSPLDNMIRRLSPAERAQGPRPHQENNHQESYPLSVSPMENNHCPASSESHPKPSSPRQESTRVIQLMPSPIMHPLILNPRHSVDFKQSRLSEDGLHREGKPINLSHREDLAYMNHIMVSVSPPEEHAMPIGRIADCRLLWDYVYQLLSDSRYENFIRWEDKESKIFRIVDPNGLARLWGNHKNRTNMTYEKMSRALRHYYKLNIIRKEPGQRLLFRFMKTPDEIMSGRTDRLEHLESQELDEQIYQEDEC

Chain of ETV5 (P41161 whole entry): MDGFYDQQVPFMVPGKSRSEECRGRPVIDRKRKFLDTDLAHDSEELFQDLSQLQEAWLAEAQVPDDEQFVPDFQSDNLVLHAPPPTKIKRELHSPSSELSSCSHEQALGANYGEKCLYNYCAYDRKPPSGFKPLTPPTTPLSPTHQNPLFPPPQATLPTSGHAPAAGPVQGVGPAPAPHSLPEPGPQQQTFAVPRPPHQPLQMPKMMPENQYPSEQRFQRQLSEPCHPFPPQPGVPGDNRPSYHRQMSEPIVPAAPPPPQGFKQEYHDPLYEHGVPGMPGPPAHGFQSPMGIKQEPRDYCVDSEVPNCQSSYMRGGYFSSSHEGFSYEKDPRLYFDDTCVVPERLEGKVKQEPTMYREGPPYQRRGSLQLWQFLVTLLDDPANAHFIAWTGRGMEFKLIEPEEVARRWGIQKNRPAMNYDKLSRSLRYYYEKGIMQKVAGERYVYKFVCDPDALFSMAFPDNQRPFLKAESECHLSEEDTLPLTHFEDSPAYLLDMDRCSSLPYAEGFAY
Chain of CRX (O43186 whole entry): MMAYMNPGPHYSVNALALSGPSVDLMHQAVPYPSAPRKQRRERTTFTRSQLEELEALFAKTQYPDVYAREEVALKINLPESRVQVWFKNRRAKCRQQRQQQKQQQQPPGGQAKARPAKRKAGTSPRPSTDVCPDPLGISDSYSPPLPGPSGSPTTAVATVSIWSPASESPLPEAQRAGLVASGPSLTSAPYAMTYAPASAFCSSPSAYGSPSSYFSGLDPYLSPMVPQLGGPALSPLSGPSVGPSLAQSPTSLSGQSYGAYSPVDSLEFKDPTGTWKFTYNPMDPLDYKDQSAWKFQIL
Chain of ETV1 (P50549 whole entry): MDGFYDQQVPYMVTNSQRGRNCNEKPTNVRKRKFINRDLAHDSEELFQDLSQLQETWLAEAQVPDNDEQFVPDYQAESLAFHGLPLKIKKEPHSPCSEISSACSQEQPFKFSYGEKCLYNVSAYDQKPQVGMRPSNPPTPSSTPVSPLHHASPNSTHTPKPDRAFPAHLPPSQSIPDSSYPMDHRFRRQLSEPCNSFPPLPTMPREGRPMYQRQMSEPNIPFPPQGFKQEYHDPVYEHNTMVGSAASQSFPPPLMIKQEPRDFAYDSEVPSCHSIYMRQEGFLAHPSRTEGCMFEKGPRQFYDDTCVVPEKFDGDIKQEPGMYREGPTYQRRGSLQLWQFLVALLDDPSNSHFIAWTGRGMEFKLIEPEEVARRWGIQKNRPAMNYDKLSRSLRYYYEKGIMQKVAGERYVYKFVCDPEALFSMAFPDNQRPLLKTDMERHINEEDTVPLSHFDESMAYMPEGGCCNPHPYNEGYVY
Chain of ELF4 (Q99607 whole entry): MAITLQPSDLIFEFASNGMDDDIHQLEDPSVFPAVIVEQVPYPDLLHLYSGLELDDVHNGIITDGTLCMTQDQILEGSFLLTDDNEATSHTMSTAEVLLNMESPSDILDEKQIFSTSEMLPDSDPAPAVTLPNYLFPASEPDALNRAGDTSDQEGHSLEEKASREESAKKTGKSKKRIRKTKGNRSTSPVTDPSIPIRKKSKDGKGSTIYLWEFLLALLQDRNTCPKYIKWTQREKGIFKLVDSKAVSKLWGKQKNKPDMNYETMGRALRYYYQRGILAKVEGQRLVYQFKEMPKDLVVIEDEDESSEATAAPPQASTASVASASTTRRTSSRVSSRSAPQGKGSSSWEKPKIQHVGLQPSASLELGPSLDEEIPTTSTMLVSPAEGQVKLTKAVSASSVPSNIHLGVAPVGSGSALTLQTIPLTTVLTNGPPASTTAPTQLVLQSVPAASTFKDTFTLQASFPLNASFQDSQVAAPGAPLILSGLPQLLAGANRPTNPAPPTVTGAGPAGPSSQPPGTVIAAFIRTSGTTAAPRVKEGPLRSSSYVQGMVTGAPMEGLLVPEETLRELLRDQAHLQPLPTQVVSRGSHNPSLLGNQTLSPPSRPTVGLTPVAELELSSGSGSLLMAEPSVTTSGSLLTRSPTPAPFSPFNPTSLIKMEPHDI
Chain of HSF1 (Q00613 whole entry): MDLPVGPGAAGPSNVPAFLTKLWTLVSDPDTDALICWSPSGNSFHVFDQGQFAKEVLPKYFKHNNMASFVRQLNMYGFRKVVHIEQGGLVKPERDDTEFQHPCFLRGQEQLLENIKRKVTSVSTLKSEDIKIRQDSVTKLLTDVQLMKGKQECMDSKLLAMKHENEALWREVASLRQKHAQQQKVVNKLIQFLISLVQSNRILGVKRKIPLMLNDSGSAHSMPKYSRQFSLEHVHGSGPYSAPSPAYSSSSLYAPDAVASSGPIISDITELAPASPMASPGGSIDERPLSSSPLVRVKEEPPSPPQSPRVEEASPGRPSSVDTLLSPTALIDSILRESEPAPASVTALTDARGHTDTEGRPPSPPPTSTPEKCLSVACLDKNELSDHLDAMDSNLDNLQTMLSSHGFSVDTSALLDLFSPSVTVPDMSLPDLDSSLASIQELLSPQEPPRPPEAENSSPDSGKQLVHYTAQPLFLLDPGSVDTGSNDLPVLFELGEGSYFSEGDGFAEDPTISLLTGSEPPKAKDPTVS

With CTGCAT, the binding signal with FEV is 1.54 fold enrichment (6-mer frequency, TF over GST control); with ETV5, 1.46 fold enrichment (6-mer frequency, TF over GST control); with HSF1 it was 1.12 fold enrichment (6-mer frequency, TF over GST control); with SPIC it was 1.32 fold enrichment (6-mer frequency, TF over GST control); with ELF4, 1.43 fold enrichment (6-mer frequency, TF over GST control); with ELK4 it was 1.39 fold enrichment (6-mer frequency, TF over GST control). For the same sequence, the binding signal with ETV2 is 1.28 fold enrichment (6-mer frequency, TF over GST control); with ELF3 it was 1.4 fold enrichment (6-mer frequency, TF over GST control); with CRX it was 1.12 fold enrichment (6-mer frequency, TF over GST control); with ETV1 it was 1.29 fold enrichment (6-mer frequency, TF over GST control); with ERF, 1.38 fold enrichment (6-mer frequency, TF over GST control); with ETV3L, 1.66 fold enrichment (6-mer frequency, TF over GST control). Moreover, the binding signal with ETS2 was 1.4 fold enrichment (6-mer frequency, TF over GST control); with SPDEF it was 1.57 fold enrichment (6-mer frequency, TF over GST control); in the experiment with ETV7, 1.41 fold enrichment (6-mer frequency, TF over GST control); with ELF5, 1.29 fold enrichment (6-mer frequency, TF over GST control); with ETV3 it was 1.24 fold enrichment (6-mer frequency, TF over GST control); in the experiment with ETV6, 1.25 fold enrichment (6-mer frequency, TF over GST control).
